Assay results from PubChem BioAssay AID560 (The Scripps Research Institute Molecular Screening Center, 2006).
In all, about 65,000 compounds went through this assay and about 980 (1.5%) were called active. The list comes from a sample in which actives are over-represented; it also holds similar structures and randomly drawn compounds. Values without a mark were called inactive.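 The calls were made as follows: active = activation above the mean of all tested compounds plus 3 SD (cut at about 49% in these data); inactive = the rest.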

target: Nuclear receptor ROR-alpha (Homo sapiens) (UniProt P35398); test: activators of orphan receptor RORA, primary screen, cell-based, luminescence (AID 560); conditions: CHO-K1 Gal4-RORA LBD luciferase reporter, at 10 µM, stronger effect = higher value, percent increase over mock-subtracted basal signal;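 also: 0% = DMSO-treated RORA cells and 100% = added signal equal to DMSO minus mock-transfected cells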
Sequence (P35398 whole entry, looked up, the tested form may be a part): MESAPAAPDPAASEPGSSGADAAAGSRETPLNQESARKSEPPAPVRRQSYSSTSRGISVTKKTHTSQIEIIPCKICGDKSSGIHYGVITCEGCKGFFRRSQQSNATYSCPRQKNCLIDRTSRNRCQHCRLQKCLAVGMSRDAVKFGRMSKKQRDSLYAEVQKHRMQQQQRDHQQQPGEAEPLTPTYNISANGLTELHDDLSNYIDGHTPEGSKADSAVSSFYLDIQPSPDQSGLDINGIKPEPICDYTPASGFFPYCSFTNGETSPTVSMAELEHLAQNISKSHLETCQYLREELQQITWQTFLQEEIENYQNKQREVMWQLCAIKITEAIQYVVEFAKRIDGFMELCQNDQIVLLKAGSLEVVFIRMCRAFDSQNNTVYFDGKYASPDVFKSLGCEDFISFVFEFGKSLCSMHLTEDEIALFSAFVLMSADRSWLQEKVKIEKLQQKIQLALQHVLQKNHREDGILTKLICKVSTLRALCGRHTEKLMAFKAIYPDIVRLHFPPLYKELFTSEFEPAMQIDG

Row | Compound | activation
1 | c1ccc2c(c1)OCC(CNc1ncnc3nc[nH]c13)O2 (centres undefined) | 20.1%
2 | COc1cc(OC)c(C(=O)NC2CCCCCC2)cc1OC | -17%
3 | O=C(Nc1ccc(Cl)cc1)c1ccsn1 | 59.5% (active)
4 | Cc1cccc(-c2noc(-c3ccc(F)cc3)n2)c1 | 31%
5 | O=C(NCCCN1CCCCCC1)c1ccc(N2CCCC2=O)cc1 | -16.9%
6 | COC(=O)C1=C(C)Nc2ncnn2C1c1ccco1 (centres undefined) | -4.4%
7 | O=C(CN1C(=O)COc2ccccc21)NCCN1CCc2ccccc2C1 | 20.9%
8 | COc1ccc(NC(=O)c2ccc(OC)cc2)cc1 | 25.7%
9 | O=C(CN1C(=O)C2C3C=CC(C3)C2C1=O)NCCc1ccccc1Cl (centres undefined) | 0.8%
10 | O=C(c1ccco1)N(Cc1nc2ccccc2c(=O)[nH]1)C1CCCC1 | -21.9%
11 | C=CCn1c(=S)[nH]c2nc3c(cc2c1=O)COC(C)(C)C3 | -9.2%
12 | COCn1c(COc2ccccc2)nc2ccccc21 | 53.4% (active)
13 | COCc1nnc(NC(=O)CS(=O)(=O)Cc2ccccc2)s1 | -0.8%
14 | COc1cc(C(=O)Nc2nccs2)cc(OC)c1OC | -15.9%
15 | CCOc1ccc(Nc2oc(Cc3ccccc3)nc2C#N)cc1 | 25.8%
16 | COc1ccc(OC)c(N=Cc2c(O)[nH]c3ccccc23)c1 | -14.1%
17 | C#CCN1C(=O)C(O)(CC(=O)c2cc(OC)ccc2OC)c2ccccc21 (centres undefined) | -9.4%
18 | CC(NC(=O)COc1ccccc1)C(=O)NC1=NCCS1 (centres undefined) | -14.4%
19 | Cc1cc(C(=O)OCC(=O)NCc2ccco2)c(C)n1-c1ccccc1 | 61.4% (active)
20 | Cc1ccc(C(=O)NC2CCN(C(=O)N3CCOCC3)CC2)cc1 | -4.3%
21 | O=c1/c(=C/c2ccc(CNS(=O)(=O)c3ccccc3)o2)sc2n1CCN=2 | -17.5%
22 | Cn1c(=NC(=O)c2ccco2)sc2cccc(F)c21 | 61.5% (active)
23 | COc1ccccc1NC(=O)c1ccc(C)s1 | 48.9% (active)
24 | CCN1C(=O)/C(=C\N2CCN(c3ccccc3)CC2)SC1=S | -18%
25 | O=C(C1CCC1)N1CCc2cc(S(=O)(=O)NCc3cccnc3)ccc21 | 16.4%
26 | Cc1ccc(S(=O)(=O)C2(S(=O)(=O)c3ccc(C)cc3)CCCC2)cc1 | 36.3%

Row | Compound | activation
27 | CC(=O)Nc1ccc(NC(=O)CN2CCCC(C)C2)c(Cl)c1 (centres undefined) | 7.9%
28 | COCCNC(=O)CN1C(=O)CSc2ncccc21 | 18.9%
29 | CC(C)c1ccc(NC(=O)NC2CCCCC2)cc1 | 85.1% (active)
30 | Cc1ccccc1Nc1nc(N)nc(CN2CCN(c3ccccn3)CC2)n1 | -2.8%
31 | O=S(=O)(NCc1ccccn1)c1ccc(Br)s1 | -0.5%
32 | COc1cc(N=Cc2c(O)[nH]c3ccccc23)cc(OC)c1OC | -15.8%
33 | O=C(COc1ccccc1)N1CCc2ccccc2C1 | 18.5%
34 | Oc1ccc(-c2csc(Nc3cccnc3)n2)cc1 | 5.9%
35 | CC(C)CC(=O)N=C1SC2CS(=O)(=O)CC2N1CCc1ccccc1 (centres undefined) | -3.3%
36 | C=CCOC(=O)C1=C(C)OC(N)=C(C#N)C1c1ccc(F)cc1 (centres undefined) | -35.4%
37 | N#Cc1nc(-c2ccc(OCc3ccccc3)cc2)oc1NCCCN1CCOCC1 | 17%
38 | CCN1C(=O)c2cccc3c(N)ccc1c23 | -26%
39 | CCCCSc1nnc(-c2ccc(C)cc2)o1 | 23.4%
40 | COc1ccc(N=Cc2c(O)[nH]c3ccccc23)cc1OC | 55.7% (active)
41 | O=C(Nc1ccc(-c2nnc(-c3ccccc3)o2)cc1)C1CCCO1 (centres undefined) | 32.9%
42 | O=C(O)CSCc1nc2ccccc2s1 | 18.2%
43 | COc1ccc(OC)c2c1sc(=NC(=O)CN1C(=O)CCC1=O)n2C | -2.8%
44 | O=C(CSc1nnc(-c2cccs2)n1-c1ccccc1)NCc1ccco1 | 11.1%
45 | COC(=O)c1ccc(NC(=O)c2ccco2)cc1 | 77.4% (active)
46 | Cc1cc2nc(-c3ccc(NC(=O)c4cccnc4)cc3)oc2cc1C | 71.6% (active)
47 | CCNC(=O)CN(c1ccc(C)cc1)S(=O)(=O)c1ccc(SC)cc1 | -24%
48 | CCN1C(=O)/C(=C2\SC(N3CCCCC3)=NC2=O)c2ccccc21 | 84.9% (active)
49 | CCS(=O)(=O)n1nc(-c2ccc(OC)cc2)nc1SC | 52.4% (active)
50 | CCOC(=O)NCc1ccc2c(c1)OCO2 | -14.5%
51 | O=C(Nc1nncs1)c1ccccc1NS(=O)(=O)c1cccs1 | 2.5%
52 | O=C(C1CCN(S(=O)(=O)Cc2ccccc2)CC1)N1CCCc2ccccc21 | 12.2%

Row | Compound | activation
53 | CCOC(=O)c1cnc(SCC(=O)NCc2ccco2)nc1N | -10.7%
54 | CCCC(=O)N=c1sc2cccc(F)c2n1C | 5.7%
55 | O=C(Nc1ccc(Cl)cn1)Nc1cccs1 | 42.6%
56 | Cn1nnc2cc(C(=O)NCCC3=CCCCC3)ccc21 | 18.1%
57 | COCCCNC(=O)Cn1cc(C(=O)C2CC2)c2ccccc21 | 7.7%
58 | COC(=O)c1sc(NC(=O)c2ccc(OC)cc2OC)nc1C | -38.1%
59 | COc1cc(C2C(C#N)=C(N)Oc3n[nH]c(-c4ccccn4)c32)cc(OC)c1OC (centres undefined) | 7.4%
60 | O=C(CCn1c(=O)oc2ccccc21)Nc1ccon1 | 8.2%
61 | c1ccc2c(NCC3CCCO3)nc(-c3ccncc3)nc2c1 (centres undefined) | -11.3%
62 | O=C(NCc1cn2ccsc2n1)Nc1cccc(Cl)c1 | 45.8%
63 | COc1ccc(C2C(C(=O)Nc3ccccc3OC)=C(C)Nc3nnnn32)c(OC)c1 (centres undefined) | 7.2%
64 | CCN(CC)S(=O)(=O)c1cccc(C(=O)Nc2ccccc2)c1 | 2.7%
65 | OCCCN1c2ccccc2Nc2nnc(-c3ccccc3)cc21 | 56.8% (active)
66 | CN(c1ccc(C(=O)NCCC2=CCCCC2)cc1)S(C)(=O)=O | 63% (active)
67 | O=C(NCCCNC(=O)NC1CCCCC1)NC1CCCCC1 | -10.6%
68 | CC1CCN(c2oc(-c3ccccc3F)nc2C#N)CC1 | 29%
69 | COC(=O)c1c(NC(=O)c2cccs2)sc2c1CCCC2 | 19.4%
70 | CCN1C(=O)/C(=C2/Sc3ccccc3N2CCCS(=O)(=O)O)SC1=S | -2.8%
71 | Cc1ccc(C(=O)N2CCN(C3CCCCC3)CC2)s1 | -13.8%
72 | COc1ccc(C(=O)Nc2nncs2)c(OC)c1 | 62.9% (active)
73 | Cc1ccsc1C(=O)OCC(=O)c1cc(C)n(CC2CCCO2)c1C (centres undefined) | -85.1%
74 | CC(=O)N1CCN(c2ccc(NCc3ccc(C(C)C)cc3)cc2)CC1 | -17.3%
75 | CCc1ccc(N2CC(C(=O)NC3=NCCS3)CC2=O)cc1 (centres undefined) | -23.3%
76 | O=C(CN1CCN(c2ccccn2)CC1)NCc1cccs1 | 1.8%
77 | CCOC(=O)c1csc(NC(=O)c2ccc(S(=O)(=O)N3CCCC3)cc2)n1 | 8.6%
78 | N#Cc1nc(Cc2ccccc2)oc1NCCc1ccccc1 | 54.1% (active)

Row | Compound | activation
79 | CC(=O)N1CSCC1C(=O)O (centres undefined) | 15.8%
80 | COc1ccc(Nc2oc(-c3ccccc3Cl)nc2C#N)cc1 | 98.6% (active)
81 | CC(=O)Oc1ccc(C(=O)Nc2nccs2)cc1 | 61% (active)
82 | CC(=O)CSc1nnc(CSc2ncccn2)n1C1CCCCC1 | -9.7%
83 | Cc1ccc2c(c1)N(C(=O)CCC(=O)N1CCc3ccccc3C1)CCO2 | 0.5%
84 | O=C(CS(=O)(=O)Cc1ccccc1)NCC1CCCO1 (centres undefined) | 11.4%
85 | O=C(Nc1cccc(-c2nnc(-c3ccccc3)o2)c1)C1CCCO1 (centres undefined) | 61.1% (active)
86 | O=S(=O)(c1cccs1)N1CCc2ccccc2C1 | -7.5%
87 | CCOC(=O)c1nc(-c2ccc3c(c2)OCO3)[nH]c1C | 66.7% (active)
88 | Cc1cccc(NC(=O)COc2ccccc2C)n1 | -18.4%
89 | O=C(COC(=O)C12CC3CC(CC(C3)C1)C2)NCc1ccco1 | -21.1%
90 | COCc1nc2ccccc2n1Cc1ccccc1Br | -6.2%
91 | COc1ccc(CCNC(=O)CN2CCC(n3nnc4cc(F)ccc43)CC2)cc1OC | -11.2%
92 | CCOC(=O)c1c(NC(=O)c2ccc(Br)o2)sc2c1CCCC2 | 10.7%
93 | Cc1cccc(NC(=O)c2ccc3ccccc3n2)n1 | 83% (active)
94 | CCn1cc(NC(=O)Nc2ccc(OC)c(OC)c2)c(C(N)=O)n1 | 4.9%
95 | C=CCSc1nc2ccccc2[nH]1 | 6.3%
96 | Cc1cc(C)c2c(c1)cc(C)c1nnc(SCC(=O)Nc3cc(C)on3)n12 | 44.5%
97 | O=C(Nc1nnc(CCc2ccccc2)s1)C1CCCO1 (centres undefined) | 0.2%
98 | Cc1noc(C)c1C(=O)Nc1ccccn1 | -8.4%
99 | O=C(NCc1ccccn1)Nc1ccc(F)cc1 | 28.4%
100 | Cc1c(NC(=O)c2coc(=O)c(Br)c2)c(=O)n(-c2ccccc2)n1C | -0.3%
101 | Cn1c(SCC(=O)OC2CCCCC2)nnc1-c1ccc(S(=O)(=O)N2CCCC2)cc1 | -7.4%
102 | COc1ccc2oc(=O)c(C(=O)N3CCCc4ccccc43)cc2c1 | -10.5%
103 | COc1cccc2sc(Nc3nc(C)c(C(C)=O)s3)nc12 | 39.6%
104 | O=C(Nc1nn(Cc2ccccc2F)cc1Br)c1cccs1 | -5.3%
